Consider 6 compounds from ChEMBL document CHEMBL1961873, “Compounds: GSK PKIS; Assays: Nanosyn kinase panel” (2012).

In general, inhibition refers to the drop in the measured response relative to a control, in per cent.

In test [1] the target is Tyrosine-protein kinase CSK (Homo sapiens) (UniProt P41240). The following applies: at 1 µM.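 Also: each value is an averaged inhibition reading.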
Test [2] addresses T1, Discoidin domain-containing receptor 2 (Homo sapiens) (UniProt Q16832).
T1 sequence (whole entry): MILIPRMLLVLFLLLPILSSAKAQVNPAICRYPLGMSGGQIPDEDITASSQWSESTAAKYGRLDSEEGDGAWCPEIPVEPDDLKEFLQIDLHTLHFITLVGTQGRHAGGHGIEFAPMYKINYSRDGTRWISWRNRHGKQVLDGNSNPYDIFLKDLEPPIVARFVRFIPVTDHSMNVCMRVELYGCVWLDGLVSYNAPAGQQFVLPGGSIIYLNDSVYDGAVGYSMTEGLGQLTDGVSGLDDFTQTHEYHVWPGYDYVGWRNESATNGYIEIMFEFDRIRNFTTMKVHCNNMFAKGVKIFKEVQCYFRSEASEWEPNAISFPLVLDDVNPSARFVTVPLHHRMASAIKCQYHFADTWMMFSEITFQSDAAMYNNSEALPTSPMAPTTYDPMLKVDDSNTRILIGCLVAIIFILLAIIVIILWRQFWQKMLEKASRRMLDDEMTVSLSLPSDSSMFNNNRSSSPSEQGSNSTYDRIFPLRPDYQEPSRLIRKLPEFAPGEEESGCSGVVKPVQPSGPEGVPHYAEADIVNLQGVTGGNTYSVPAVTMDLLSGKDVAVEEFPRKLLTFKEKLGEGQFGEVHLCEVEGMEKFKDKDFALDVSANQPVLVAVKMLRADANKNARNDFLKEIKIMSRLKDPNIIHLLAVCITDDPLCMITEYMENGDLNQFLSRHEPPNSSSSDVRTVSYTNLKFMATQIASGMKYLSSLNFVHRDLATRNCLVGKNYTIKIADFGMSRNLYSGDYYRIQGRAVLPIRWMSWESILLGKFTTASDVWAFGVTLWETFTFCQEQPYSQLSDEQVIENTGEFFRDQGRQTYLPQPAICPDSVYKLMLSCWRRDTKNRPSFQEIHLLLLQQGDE
The following applies: at 0.1 µM.

The target in test [3] is T1, Discoidin domain-containing receptor 2 (Homo sapiens). To be noted: at 1 µM.
Test [4] addresses Epidermal growth factor receptor (Homo sapiens) (UniProt P00533). To be noted: at 0.1 µM.
For test [5] the target is unchanged. To be noted: at 1 µM.
Test [6] relates to Epidermal growth factor receptor (Homo sapiens), P00533 [L858R]. To be noted: at 0.1 µM.
Sequence of Epidermal growth factor receptor (Homo sapiens), P00533 [L858R] (P00533 whole entry L858R): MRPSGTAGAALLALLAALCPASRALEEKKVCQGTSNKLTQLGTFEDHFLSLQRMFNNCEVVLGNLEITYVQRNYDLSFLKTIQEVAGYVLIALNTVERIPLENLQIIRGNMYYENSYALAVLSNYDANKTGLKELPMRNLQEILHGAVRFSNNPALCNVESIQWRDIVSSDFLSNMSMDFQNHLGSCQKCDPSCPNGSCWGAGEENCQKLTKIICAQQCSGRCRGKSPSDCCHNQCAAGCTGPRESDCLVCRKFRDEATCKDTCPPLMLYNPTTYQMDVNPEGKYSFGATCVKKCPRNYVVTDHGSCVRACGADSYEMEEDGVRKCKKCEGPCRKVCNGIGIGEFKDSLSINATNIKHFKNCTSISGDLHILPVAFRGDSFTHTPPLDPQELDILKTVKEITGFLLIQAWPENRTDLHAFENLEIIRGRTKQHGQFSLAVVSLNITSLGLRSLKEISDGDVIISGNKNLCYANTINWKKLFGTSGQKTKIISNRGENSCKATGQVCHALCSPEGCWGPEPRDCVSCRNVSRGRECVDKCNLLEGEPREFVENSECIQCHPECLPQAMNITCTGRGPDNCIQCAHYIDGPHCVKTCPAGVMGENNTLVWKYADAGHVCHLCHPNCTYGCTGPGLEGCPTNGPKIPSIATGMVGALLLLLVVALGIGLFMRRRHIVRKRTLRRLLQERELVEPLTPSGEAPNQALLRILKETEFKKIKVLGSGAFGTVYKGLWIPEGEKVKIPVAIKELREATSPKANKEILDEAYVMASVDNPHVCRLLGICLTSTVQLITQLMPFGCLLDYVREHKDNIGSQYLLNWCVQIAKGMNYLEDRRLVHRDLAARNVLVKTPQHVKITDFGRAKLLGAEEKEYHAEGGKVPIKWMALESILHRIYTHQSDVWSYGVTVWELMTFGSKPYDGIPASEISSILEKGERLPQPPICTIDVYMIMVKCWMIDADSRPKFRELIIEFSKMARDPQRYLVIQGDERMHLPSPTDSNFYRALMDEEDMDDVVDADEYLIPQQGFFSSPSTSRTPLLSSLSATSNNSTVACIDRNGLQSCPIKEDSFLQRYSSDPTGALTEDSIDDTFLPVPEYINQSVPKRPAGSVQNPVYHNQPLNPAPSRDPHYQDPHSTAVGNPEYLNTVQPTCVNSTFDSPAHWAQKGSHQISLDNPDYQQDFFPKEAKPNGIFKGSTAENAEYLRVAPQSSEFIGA
The test system is the same in test [7]. To be noted: at 1 µM.
For test [8], the system named is Epidermal growth factor receptor (Homo sapiens), P00533 [L861Q]. To be noted: at 0.1 µM.
Test [9] has the same test system. The following applies: at 1 µM.
Test [10] concerns Epidermal growth factor receptor (Homo sapiens), P00533 [T790M]. The following applies: at 0.1 µM.
The test system is the same in test [11]. The following applies: at 1 µM.
Test [12] concerns Epidermal growth factor receptor (Homo sapiens), P00533 [L858R,T790M]. The following applies: at 0.1 µM.
Sequence of Epidermal growth factor receptor (Homo sapiens), P00533 [L858R,T790M] (P00533 whole entry T790M/L858R, looked up): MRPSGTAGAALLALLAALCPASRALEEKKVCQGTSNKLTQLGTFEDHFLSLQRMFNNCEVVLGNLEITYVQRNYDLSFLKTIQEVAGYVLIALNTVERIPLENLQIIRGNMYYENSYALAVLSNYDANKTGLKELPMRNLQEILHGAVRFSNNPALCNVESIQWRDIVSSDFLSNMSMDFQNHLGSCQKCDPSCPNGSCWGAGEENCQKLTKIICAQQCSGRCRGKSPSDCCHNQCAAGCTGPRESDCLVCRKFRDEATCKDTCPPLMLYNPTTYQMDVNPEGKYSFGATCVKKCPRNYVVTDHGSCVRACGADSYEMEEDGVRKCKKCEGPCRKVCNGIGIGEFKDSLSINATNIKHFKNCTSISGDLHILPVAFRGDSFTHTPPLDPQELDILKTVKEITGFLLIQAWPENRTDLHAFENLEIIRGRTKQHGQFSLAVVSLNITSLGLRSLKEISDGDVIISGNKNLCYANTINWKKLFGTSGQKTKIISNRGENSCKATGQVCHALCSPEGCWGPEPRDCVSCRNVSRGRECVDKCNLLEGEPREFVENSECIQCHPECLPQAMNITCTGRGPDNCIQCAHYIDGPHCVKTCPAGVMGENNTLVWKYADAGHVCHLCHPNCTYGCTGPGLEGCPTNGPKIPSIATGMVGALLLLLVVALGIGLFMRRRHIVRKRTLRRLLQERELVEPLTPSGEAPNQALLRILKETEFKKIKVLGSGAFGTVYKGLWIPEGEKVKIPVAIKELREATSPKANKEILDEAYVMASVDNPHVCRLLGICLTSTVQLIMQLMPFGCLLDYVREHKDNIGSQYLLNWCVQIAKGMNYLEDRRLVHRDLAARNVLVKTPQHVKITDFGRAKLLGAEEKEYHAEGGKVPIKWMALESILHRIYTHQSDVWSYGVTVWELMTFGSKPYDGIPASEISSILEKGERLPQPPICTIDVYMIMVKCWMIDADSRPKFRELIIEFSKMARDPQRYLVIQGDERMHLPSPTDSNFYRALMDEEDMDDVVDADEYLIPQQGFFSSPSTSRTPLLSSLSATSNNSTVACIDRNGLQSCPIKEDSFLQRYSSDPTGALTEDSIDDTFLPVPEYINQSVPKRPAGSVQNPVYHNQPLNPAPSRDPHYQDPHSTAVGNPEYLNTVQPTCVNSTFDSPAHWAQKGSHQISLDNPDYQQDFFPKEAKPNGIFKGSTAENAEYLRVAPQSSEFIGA
For test [13] the test system is unchanged. The following applies: at 1 µM.
Test [14] addresses Ephrin type-A receptor 2 (Homo sapiens) (UniProt P29317). The following applies: at 0.1 µM.
Test [15] shares this target. The following applies: at 1 µM.
In test [16] the target is T2, Ephrin type-A receptor 3 (Homo sapiens) (UniProt P29320).
T2 sequence (whole entry): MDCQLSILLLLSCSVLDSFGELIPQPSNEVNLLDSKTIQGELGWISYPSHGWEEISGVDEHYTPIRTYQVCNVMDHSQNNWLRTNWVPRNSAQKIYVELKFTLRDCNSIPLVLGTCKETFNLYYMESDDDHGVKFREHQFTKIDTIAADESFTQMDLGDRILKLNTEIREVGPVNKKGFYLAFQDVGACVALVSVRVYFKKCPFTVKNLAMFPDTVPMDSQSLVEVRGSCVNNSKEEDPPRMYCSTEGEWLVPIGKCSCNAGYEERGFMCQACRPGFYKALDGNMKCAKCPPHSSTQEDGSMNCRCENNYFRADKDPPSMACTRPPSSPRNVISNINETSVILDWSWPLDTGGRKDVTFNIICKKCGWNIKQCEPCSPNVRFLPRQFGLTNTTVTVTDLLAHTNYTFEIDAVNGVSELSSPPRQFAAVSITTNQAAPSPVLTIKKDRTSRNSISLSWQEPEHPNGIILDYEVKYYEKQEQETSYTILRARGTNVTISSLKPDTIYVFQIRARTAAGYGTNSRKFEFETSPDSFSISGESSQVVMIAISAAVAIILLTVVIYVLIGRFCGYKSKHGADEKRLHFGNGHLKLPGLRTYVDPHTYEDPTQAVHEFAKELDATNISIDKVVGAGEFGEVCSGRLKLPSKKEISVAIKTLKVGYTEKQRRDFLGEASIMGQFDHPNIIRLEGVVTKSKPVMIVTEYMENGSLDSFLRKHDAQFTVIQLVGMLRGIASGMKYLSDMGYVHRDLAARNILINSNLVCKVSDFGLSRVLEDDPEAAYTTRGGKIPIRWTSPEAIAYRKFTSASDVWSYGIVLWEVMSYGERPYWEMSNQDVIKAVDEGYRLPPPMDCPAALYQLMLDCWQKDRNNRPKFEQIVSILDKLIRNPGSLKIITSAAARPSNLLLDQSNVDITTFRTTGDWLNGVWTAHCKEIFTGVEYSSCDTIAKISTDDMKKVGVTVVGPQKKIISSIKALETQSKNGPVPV
To be noted: at 0.1 µM.

Test [17] addresses T2, Ephrin type-A receptor 3 (Homo sapiens). To be noted: at 1 µM.
Test [18] addresses Ephrin type-A receptor 4 (Homo sapiens) (UniProt P54764). The following applies: at 0.1 µM.
Test [19] shares this target. To be noted: at 1 µM.
The target in test [20] is T3, Ephrin type-B receptor 2 (Homo sapiens) (UniProt P29323).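 Also: reported as mean inhibition of EPHB2, from the GSK PKIS dataset.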
T3 sequence (whole entry): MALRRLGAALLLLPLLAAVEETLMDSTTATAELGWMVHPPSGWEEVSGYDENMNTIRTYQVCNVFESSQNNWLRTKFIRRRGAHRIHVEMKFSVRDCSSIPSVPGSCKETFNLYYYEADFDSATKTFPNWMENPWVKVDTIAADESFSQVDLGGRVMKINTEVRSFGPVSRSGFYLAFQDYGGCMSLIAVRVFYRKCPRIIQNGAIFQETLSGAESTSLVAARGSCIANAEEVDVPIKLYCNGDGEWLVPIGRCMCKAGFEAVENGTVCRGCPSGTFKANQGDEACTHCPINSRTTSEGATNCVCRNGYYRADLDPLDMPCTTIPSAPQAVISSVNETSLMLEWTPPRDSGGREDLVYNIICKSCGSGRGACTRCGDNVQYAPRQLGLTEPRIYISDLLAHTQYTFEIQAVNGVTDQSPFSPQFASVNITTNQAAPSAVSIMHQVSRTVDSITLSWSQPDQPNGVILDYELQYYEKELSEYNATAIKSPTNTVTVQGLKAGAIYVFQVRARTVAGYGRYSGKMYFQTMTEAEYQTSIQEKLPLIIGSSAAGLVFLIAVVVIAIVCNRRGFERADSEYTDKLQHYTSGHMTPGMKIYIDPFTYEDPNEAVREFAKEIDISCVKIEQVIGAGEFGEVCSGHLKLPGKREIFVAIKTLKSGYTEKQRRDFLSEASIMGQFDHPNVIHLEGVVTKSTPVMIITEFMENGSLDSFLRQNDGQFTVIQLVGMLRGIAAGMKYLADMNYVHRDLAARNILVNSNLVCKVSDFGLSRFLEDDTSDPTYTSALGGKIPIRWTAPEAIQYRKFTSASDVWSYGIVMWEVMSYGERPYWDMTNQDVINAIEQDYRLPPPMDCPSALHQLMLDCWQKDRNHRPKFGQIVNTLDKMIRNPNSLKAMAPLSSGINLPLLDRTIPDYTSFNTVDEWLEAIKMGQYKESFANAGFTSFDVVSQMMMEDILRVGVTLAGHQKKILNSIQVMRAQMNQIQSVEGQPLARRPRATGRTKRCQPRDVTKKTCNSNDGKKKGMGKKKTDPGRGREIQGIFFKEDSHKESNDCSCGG
The following applies: at 0.1 µM.

Sequence of Tyrosine-protein kinase CSK (Homo sapiens) (P41240 2-450 limits assumed): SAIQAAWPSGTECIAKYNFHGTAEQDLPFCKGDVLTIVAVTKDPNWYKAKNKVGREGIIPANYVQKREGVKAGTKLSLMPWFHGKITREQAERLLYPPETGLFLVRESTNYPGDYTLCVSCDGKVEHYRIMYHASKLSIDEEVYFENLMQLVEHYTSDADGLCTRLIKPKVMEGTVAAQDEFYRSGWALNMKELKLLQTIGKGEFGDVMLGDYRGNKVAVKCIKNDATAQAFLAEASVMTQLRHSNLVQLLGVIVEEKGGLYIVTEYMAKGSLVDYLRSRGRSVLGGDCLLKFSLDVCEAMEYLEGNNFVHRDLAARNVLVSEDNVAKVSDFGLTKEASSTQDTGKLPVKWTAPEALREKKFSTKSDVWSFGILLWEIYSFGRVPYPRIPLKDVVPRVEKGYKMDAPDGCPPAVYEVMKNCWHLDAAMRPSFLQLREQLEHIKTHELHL
Sequence of Ephrin type-A receptor 2 (Homo sapiens) (P29317 whole entry): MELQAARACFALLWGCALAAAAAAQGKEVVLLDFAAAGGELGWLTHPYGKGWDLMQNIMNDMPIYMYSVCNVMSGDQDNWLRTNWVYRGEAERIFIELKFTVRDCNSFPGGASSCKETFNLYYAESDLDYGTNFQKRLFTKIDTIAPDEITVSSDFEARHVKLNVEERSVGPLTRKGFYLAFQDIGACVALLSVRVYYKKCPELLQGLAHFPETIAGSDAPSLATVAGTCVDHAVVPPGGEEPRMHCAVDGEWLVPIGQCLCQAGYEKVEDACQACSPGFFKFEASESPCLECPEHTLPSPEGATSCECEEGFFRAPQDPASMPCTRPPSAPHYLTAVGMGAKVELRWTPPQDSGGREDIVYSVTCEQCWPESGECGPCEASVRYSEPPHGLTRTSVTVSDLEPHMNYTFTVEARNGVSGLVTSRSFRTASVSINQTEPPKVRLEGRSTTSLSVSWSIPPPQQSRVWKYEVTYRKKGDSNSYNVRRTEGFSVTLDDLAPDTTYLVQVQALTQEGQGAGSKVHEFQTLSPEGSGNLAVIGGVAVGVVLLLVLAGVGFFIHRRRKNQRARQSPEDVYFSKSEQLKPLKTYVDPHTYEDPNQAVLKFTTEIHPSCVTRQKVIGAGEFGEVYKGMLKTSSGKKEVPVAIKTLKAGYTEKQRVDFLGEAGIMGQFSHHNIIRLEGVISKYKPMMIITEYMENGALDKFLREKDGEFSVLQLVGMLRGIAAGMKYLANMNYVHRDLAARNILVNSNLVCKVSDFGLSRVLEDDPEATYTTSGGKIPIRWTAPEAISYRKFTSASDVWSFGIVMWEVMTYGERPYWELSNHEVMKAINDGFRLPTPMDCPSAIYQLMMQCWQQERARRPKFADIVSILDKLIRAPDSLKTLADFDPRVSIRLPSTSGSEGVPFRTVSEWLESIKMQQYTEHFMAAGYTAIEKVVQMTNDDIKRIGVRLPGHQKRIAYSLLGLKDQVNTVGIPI
Sequence of Ephrin type-A receptor 4 (Homo sapiens) (P54764 whole entry): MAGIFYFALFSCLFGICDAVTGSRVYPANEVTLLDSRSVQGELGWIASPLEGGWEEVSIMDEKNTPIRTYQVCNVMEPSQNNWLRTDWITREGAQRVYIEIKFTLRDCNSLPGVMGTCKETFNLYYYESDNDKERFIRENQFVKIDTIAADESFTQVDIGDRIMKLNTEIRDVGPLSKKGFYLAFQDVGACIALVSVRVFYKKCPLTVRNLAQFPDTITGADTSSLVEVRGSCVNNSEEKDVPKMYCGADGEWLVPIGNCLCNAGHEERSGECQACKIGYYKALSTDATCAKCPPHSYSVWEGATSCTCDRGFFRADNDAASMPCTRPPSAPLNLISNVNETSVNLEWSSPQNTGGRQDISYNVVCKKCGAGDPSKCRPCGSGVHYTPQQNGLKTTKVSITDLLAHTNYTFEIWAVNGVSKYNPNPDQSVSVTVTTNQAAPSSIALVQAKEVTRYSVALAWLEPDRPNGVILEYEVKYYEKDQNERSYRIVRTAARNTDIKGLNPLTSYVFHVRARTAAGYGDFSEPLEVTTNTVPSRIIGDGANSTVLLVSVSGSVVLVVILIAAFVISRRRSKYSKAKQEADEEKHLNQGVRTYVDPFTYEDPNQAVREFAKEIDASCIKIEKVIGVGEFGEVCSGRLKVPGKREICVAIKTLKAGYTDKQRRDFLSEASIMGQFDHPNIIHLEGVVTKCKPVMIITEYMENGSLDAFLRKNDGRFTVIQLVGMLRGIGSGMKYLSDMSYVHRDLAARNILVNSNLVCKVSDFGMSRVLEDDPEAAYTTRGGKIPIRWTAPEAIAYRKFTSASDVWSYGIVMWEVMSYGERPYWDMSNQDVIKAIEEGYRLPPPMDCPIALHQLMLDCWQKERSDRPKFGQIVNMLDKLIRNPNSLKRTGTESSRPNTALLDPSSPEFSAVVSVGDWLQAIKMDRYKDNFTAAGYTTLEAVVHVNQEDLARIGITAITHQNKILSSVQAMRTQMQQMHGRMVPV

On to `CCn1c(-c2nonc2N)nc2cnc(Oc3cccc(NC(=O)c4ccc(OCCN5CCOCC5)cc4)c3)cc21`, for which the inhibition in test [1] is 2.94%; in [2], 1.27%; in test [3], -0.68%; in [4], 1.37%; in [5], 3%; in test [6], 1.72%. For the same compound, the inhibition was 2.23% in [7]; 2.62% in test [8]; 2.57% in test [9]; 0.97% in [10]; 2.18% in test [11]; -0.63% in [12]. The inhibition in [13] is 3.24%; in test [14] it was -2.53%; in [15] it was -2.47%; in test [16], 3.26%; in test [17], 4.85%; in [18], 7.53%. The inhibition in test [19] stood at 7.73%; in [20], 5.7%.

Consider `Nc1ncnc2occ(-c3ccc(NC(=O)Nc4cccc(C(F)(F)F)c4)cc3)c12`, for which the inhibition amounted to 44.4% in test [1]; 64% in test [2]; 79.2% in test [3]; 1.36% in test [4]; 7.97% in test [5]; 3.92% in [6]. In addition, the inhibition in test [7] was determined as 6.22%; in test [8], 2.76%; in [9] it was 3.15%; in [10] it was 2.8%; in test [11], 4.59%; in test [12], 0.78%. In addition, the inhibition in test [13] was found to be 5.43%; in test [14], 17.2%; in [15], 85%; in test [16], 18.4%; in test [17], 50.6%; in test [18], 46.8%. Further, the results for the inhibition in test [19] and in test [20] were 78.3% and 74.1%, respectively.

On to `COC(=O)Nc1nc2cc(Oc3cccc(NC(=O)Nc4cc(C(F)(F)F)ccc4F)c3)ccc2[nH]1`, for which the inhibition in test [1] is 2.36%; in test [2], 13.2%; in test [3] it was 68.6%; in test [4], 0.87%; in [5], 1.45%; in test [6], -1.54%. Besides, the inhibition in test [7] was 1.41%; in [8] it was -1.86%; in test [9], -4.32%; in [10] it was -1.19%; in [11], -1.93%; in [12] it was -3.25%. The inhibition was 3.44% in [13]; -2.35% in test [14]; 3.83% in [15]; 0.48% in test [16]; 2.56% in test [17]; 1.63% in [18]. The inhibition in test [19] was 14.2%; in test [20] it was -0.54%.

With `NS(=O)(=O)c1cccc(-c2ccc3c(NC(=O)C4CC4)n[nH]c3c2)c1`, the inhibition in [1] is -3.46%; in test [2], -0.11%; in test [3] it was -9.65%; in test [4], 0.04%; in test [5], 0.71%; in test [6], -0.88%. Moreover, the inhibition was -2.32% in test [7]; 1.67% in test [8]; -0.49% in [9]; -1.44% in test [10]; -1.45% in test [11]; -1.29% in test [12]. The inhibition was 3.22% in [13]; -4.33% in test [14]; -3.03% in test [15]; -5.8% in [16]; -2.02% in test [17]; -5.25% in test [18]. Moreover, the figures for the inhibition in test [19] and in test [20] were -5.49% and -1.84%, respectively.

With `NC(=O)c1cccc(Nc2nccc(Nc3cccc4[nH]ncc34)n2)c1`, the inhibition came out at 26.5% in test [1]; 19.9% in [2]; 77.6% in test [3]; 2.96% in [4]; 24.1% in [5]; 13.4% in [6]. Moreover, the inhibition was 70.1% in test [7]; 3.36% in test [8]; 27.8% in test [9]; -1.89% in [10]; -2.41% in [11]; -5.66% in [12]. The inhibition was 8.31% in test [13]; 7.85% in [14]; 53.6% in test [15]; 40.2% in test [16]; 72.9% in test [17]; 31% in test [18]. Further, the figures for the inhibition in test [19] and in test [20] were 81.1% and 30.4%, respectively.

In the case of `O=C1NC(=O)C(c2ccc(Cl)cc2)=C1Nc1ccc(Cl)c(C(=O)O)c1`, the inhibition in test [1] was -4.62%; in test [2], 0.03%; in test [3], 2.46%; in test [4], 1.07%; in test [5], 6.73%; in [6] it was -2.2%. In addition, the inhibition is 6.41% in test [7]; 0.32% in test [8]; 1.03% in test [9]; -0.88% in test [10]; -1.21% in [11]; -0.4% in test [12]. Also, the inhibition in test [13] is -1.38%; in test [14], -2%; in test [15], -1.26%; in [16] it was -3.17%; in test [17] it was -3.69%; in test [18], -6.1%. Moreover, the figures for the inhibition in test [19] and in [20] were -6.97% and -0.68%, respectively.
